# Compound activity as filed in PubChem.
# FBW7 activator: FBW7 E3 ligase activators, primary screen, biochemical, AlphaScreen, human; F-box/WD repeat-containing protein 7 (Homo sapiens), Q969H0; AlphaScreen FBW7–phospho-cyclin E peptide binding, activator screen; normalized activity (activation), % at 26.1 µM; 650,000 tested, 0.13% active; in the data active = normalized activity above about 1.9%;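 note: purified mutant Fbw7 with reduced substrate affinity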
# GPR151 activ: activators of human GPR151, primary screen, cell-based, PathHunter beta-arrestin, luminescence; G-protein coupled receptor 151 (Homo sapiens), Q8TDV0; PathHunter beta-arrestin GPR151 cells; activation, % at 11.2 µM; 650,000 tested, 1% active; in the data active = activation above about 4.9%;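 note: 0% = median of compound wells and 100% = cells with positive control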
# Target sequence (Q8TDV0 whole entry, looked up): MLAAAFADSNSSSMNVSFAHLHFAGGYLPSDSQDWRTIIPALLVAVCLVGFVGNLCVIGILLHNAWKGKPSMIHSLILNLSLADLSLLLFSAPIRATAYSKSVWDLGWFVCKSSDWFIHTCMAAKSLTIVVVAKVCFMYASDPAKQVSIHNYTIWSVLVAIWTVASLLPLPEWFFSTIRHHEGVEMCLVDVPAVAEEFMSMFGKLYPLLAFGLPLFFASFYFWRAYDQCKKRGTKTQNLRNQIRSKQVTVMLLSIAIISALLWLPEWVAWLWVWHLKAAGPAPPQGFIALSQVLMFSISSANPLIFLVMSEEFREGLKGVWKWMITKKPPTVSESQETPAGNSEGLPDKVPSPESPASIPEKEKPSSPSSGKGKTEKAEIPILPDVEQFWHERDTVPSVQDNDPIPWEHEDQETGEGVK
# MITF primary: MITF inhibitors, primary screen, biochemical, AlphaScreen, human; inhibition, % at 2.6 µM; Microphthalmia-associated transcription factor (Homo sapiens), O75030; 650,000 tested, 0.91% active; AID 1259374, 2018; AlphaScreen MITF homodimerization, bead proximity signal; in the data active = inhibition above about 50%;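 note: 0% = vehicle wells with protein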
# TEAD-YAP inh: TEAD-YAP interaction inhibition, primary screen, TEAD-YAP interaction inhibitor project, luminescence, HEK-TIYL cells | AID 1259422, 2018 | TEAD-Gal4/YAP UAS-luciferase luminescence | 640,000 tested, 1.4% active | inhibition, % at 9.12 µM; in the data active = inhibition above about 32%;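 note: 0% = median of test compound wells and 100% = reference inhibitor wells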
# MITF confirm: MITF inhibitors, retest of hits, confirmation, biochemical, AlphaScreen, triplicate | inhibition, % at 2.6 µM | AlphaScreen MITF homodimerization, biotin/His-MITF beads | 4,700 tested, 16% active | shares compounds with MITF primary;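 active = inhibition above a cutoff derived from the DMSO control wells, cut at about 28% in these data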;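 note: 0% = MITF dimer wells with DMSO only; inhibitors lower the bead chemiluminescence by keeping MITF from dimerizing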
# AlphaScreen DR: AlphaScreen optical interference compounds, dose response, counter-screen, biochemical, HTS. 480 tested, 6% active. AlphaScreen optical interference counterscreen, cell-free. IC50, µM. shares compounds with MITF primary; call rule not given here
# AS interf ctr: AlphaScreen optical interference compounds, counter-screen for MITF inhibitor project, biochemical, triplicate | inhibition, % at 2.6 µM | shares compounds with MITF primary | LysRS AlphaScreen counterscreen, signal interference | 4,700 tested, 7.6% active;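 active = inhibition above a cutoff derived from the DMSO control wells, cut at about 30% in these data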
# Numbers without * were called inactive; · = no result shown. Most compounds without a hit are left out; they make up all but 3.5% or so of the library.
SMILES,FBW7 activator,GPR151 activ,MITF primary,TEAD-YAP inh,MITF confirm,AS interf ctr,others
c1ccc(-c2ccc(SCc3cccnc3)nn2)nc1,-1.7,-2.6,85.3*,-28.8,99.4*,100.3*,
COc1cc(Nc2nc(Nc3cc(OC)c(OC)c(OC)c3)c3ncn(Cc4ccc(C(F)(F)F)cc4)c3n2)cc(OC)c1OC,-0.1,-0.8,-6.2,10.0,·,·,
Cc1ccc(Cl)c(OCCCN2CCOCC2)c1,-0.1,0.1,54.5*,-13.3,13.1,14.2,
CCOC(=O)C1CCCN(Cc2ccc(O)c3ncccc23)C1 (stereo unspecified),-1.8,1.4,77.9*,7.7,81.5*,100.2*,
COc1ccc(CN2CCN(Cc3cccc(OC)c3OC)CC2)cc1Br,0.2,1.5,75.1*,-3.9,9.5,17.6,
CCOC(=O)c1ccccc1NCn1nnc2ccccc21,0.7,-1.0,8.6,1.6,·,·,
CC(=O)Nc1ccc(NC(=O)Cc2ccc(Br)cc2)cc1,0.5,-1.4,58.5*,-7.5,19.2,7.5,
CCN(CC)c1ccc(NC(=O)c2cc(-c3ccc(C)cc3)nc3ccccc23)cc1,0.0,-0.9,8.3,6.7,·,·,
CCN(CC)C(=O)C1CCCN(c2nc(Nc3ccc(NC(C)=O)cc3)nc(N(CC)CC)n2)C1 (stereo unspecified),-0.1,-1.6,2.4,4.8,·,·,
CCCCCCN(CCCCCC)CC(=O)Nc1c2c(nc3ccccc13)CCC2,-0.3,0.8,71.2*,-2.5,20.9,17.2,
CC1CCCCN1CCNC(=O)c1ccc2c(c1)NC(=O)C(N1CCOCC1)S2 (stereo unspecified),0.0,-0.5,16.6,-1.7,·,·,
O=C1COc2cc(S(=O)(=O)N3CCC(Cc4ccccc4)CC3)ccc2N1,0.7,0.5,10.1,2.8,·,·,
COc1ccc(C2/C(=C(/O)c3ccccc3)C(=O)C(=O)N2CCC(=O)O)cc1 (stereo unspecified),-0.3,0.9,-12.5,-3.4,·,·,
C=CCc1ccc(OCCOCCNC(C)CC)c(OC)c1 (stereo unspecified),-0.3,-1.2,76.7*,4.9,7.9,7.0,
CC(C)C(c1nnnn1Cc1ccc(F)cc1)N1CCN(C2CCCC2)CC1 (stereo unspecified),0.0,-0.9,16.9,4.3,·,·,
O=C1CCCC2=C1C(c1cc([N+](=O)[O-])ccc1O)C1C(=O)c3ccccc3C1=N2 (stereo unspecified),-0.8,0.5,12.5,17.5,·,·,
COc1cccc(-n2c(=S)sc3c(=O)n(-c4ccc(C)cc4)c(SCC(=O)Nc4nccs4)nc32)c1,0.0,1.7,0.8,-10.4,·,·,
Brc1ccccc1CN1CCN(Cc2ccco2)CC1,-0.3,-1.1,78.5*,-30.4,-4.1,10.7,
Cc1cccc(NCc2cccc([N+](=O)[O-])c2)c1,-0.3,-0.5,68.5*,-3.1,-4.2,-3.7,
O=C(Nc1ccc(N2CCOCC2)cc1)c1ccnc(Nc2ncccn2)c1,-0.2,3.7,58.6*,-6.9,84.0*,-10.7,AlphaScreen DR=>7.06
Oc1ccccc1CNc1ccc(Cl)cc1,0.1,1.1,1.2,-26.9,·,·,
O=C(NCC1(O)CCCC1)Nc1ccccc1Cl,-0.1,-1.0,3.7,-16.9,·,·,
N#Cc1ccccc1NC(=O)CSc1nc2c(cc1C#N)CCCCC2,0.1,0.5,1.4,-20.7,·,·,
Nc1ncnc(Nc2ccc(N=Nc3ccccc3)cc2)c1[N+](=O)[O-],0.1,0.3,16.8,3.3,·,·,
CC1=C(C(=O)N2CCC(CCC(=O)N(C)Cc3ccccc3)CC2)OCCO1,-0.1,-0.9,-0.7,-11.8,·,·,
SMILES,FBW7 activator,GPR151 activ,MITF primary,TEAD-YAP inh,MITF confirm,AS interf ctr,others
CN(C)c1ccc(C(=O)n2nnc3ccccc32)cc1,-0.2,-0.1,61.1*,0.3,1.6,8.5,
Cc1cccc(NC(=O)CC2Sc3ccc(C(F)(F)F)cc3NC2=O)c1C (stereo unspecified),-0.2,0.0,65.7*,3.5,4.1,-6.7,
Cc1ccc(C)n1-c1ccc(Cl)cc1O,0.0,0.1,-0.2,5.2,·,·,
COc1cc(CN2CCN(Cc3ccc(OC)c(OC)c3OC)CC2)cc(OC)c1,0.1,0.2,70.1*,13.0,-11.0,-4.8,
O=C(CSc1nnc(-c2ccco2)n1-c1ccccc1)Nc1nccs1,0.1,-1.0,-20.4,1.4,·,·,
CN(C)c1ccc(NC2CC(=O)N(c3ccc(O)cc3)C2=O)cc1 (stereo unspecified),-0.5,1.9,71.2*,11.9,30.3*,31.0*,
CCCCc1nc2ccccc2c(NC(=O)CNC2CCCCC2)c1CCC,-0.2,-1.1,66.3*,8.8,1.4,4.5,
O=C(CN1CCCCCCC1)N/N=C/c1ccc(F)c(Br)c1,0.2,-0.8,57.1*,-9.5,3.3,0.9,
c1ccc(OCCCn2ccnc2)cc1,0.1,-0.5,-1.1,7.5,·,·,
O=C(NC1CCS(=O)(=O)C1)c1ccccc1Br (stereo unspecified),0.0,0.6,50.9*,-5.1,9.6,-5.8,
c1ccc(CCNc2ncnc3ccccc23)cc1,0.2,-0.5,3.2,24.2,·,·,
O=C(c1ccc2c(=O)n(Cc3ccc(Cl)cc3)c(=S)[nH]c2c1)N1CCN(c2ccc(F)cc2)CC1,-0.1,0.8,2.8,10.5,·,·,
CCOC(=O)NC(=S)N/N=C/c1ccccn1,-1.6,1.0,64.1*,3.1,-8.2,31.8*,
O=C(CN1CCN(CC(=O)Nc2ccc(F)cc2)CC1)Nc1ccc(F)cc1,0.1,-0.5,6.5,12.0,·,·,
Cc1cc(C)n(-c2ccc(C(=O)OCC(=O)c3ccccc3)cc2)n1,0.0,0.9,0.0,2.0,·,·,
OCCN(Cc1ccccc1)Cc1ccccc1F,0.6,-0.6,61.4*,5.5,-2.8,-9.4,
Nc1nnnn1/N=C/c1ccc(-c2ccc(F)c(Cl)c2)o1,0.0,-0.9,83.3*,0.1,7.5,14.6,
Cc1ccc(C(C)(C)C)c(OCCN2CCN(C)CC2)c1,0.4,0.2,77.0*,-10.8,12.7,15.2,
OCCN(Cc1ccccc1)Cc1ccc(C(F)(F)F)cc1,0.0,2.5,52.3*,1.4,-2.7,0.5,
Nn1cnn2c(SCC(=O)Nc3nnc(SCC(=O)N4c5ccccc5Sc5ccccc54)s3)nnc12,0.2,1.9,2.9,11.8,·,·,
O=CN1CCN(C(=O)COc2ccc(Br)cc2Cl)CC1,0.2,0.5,70.5*,5.6,0.6,7.0,
COc1ccc(-c2cn3c(C(=O)N4CCN(c5ccccc5OC)CC4)csc3n2)cc1,-0.1,-0.4,2.5,-7.8,·,·,
CN1C(=O)N(C)C2OC(C3OC4C(O3)N(C)C(=O)N4C)OC21 (stereo unspecified),0.1,-0.2,54.7*,1.9,8.4,11.0,
Cc1ccc(CN2CCN(Cc3ccccn3)CC2)cc1,0.2,-1.3,67.8*,-1.6,-3.4,1.4,
